Shown are actives, neighbours in structure and some others; about 1.5% of the full set was active somewhere.
dFosB act-1: mouse delta FosB homodimer activation. P13346. 0.99% of 340,000 active. purified delta FosB, TAMRA-CDK5 oligo fluorescence polarization; percent of positive-control signal above neutral wells. activation, % at 25 µM;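 active = mean activation above about 17%, with every replicate also reaching it, limit read from the data, passing the limit was not always enough; inconclusive = only one of the two conditions met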
RAD54 inh: blocks human RAD54 Holliday junction branch migration | inhibition, % at 10.4 µM | FAM/BHQ fluorescence | 0.14% of 360,000 active | Q92698;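 active = mean normalized replicate activity at least 40 and at least half of replicates scoring 40 or more; inconclusive = only one of the two criteria met; inactive = mean below 40 and under half of replicates reaching 40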;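 also: 0% = median of neutral control wells and 100% = median of positive control wells; inhibitors cause a drop in the FAM fluorescence signal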
Target sequence (Q92698 whole entry, looked up): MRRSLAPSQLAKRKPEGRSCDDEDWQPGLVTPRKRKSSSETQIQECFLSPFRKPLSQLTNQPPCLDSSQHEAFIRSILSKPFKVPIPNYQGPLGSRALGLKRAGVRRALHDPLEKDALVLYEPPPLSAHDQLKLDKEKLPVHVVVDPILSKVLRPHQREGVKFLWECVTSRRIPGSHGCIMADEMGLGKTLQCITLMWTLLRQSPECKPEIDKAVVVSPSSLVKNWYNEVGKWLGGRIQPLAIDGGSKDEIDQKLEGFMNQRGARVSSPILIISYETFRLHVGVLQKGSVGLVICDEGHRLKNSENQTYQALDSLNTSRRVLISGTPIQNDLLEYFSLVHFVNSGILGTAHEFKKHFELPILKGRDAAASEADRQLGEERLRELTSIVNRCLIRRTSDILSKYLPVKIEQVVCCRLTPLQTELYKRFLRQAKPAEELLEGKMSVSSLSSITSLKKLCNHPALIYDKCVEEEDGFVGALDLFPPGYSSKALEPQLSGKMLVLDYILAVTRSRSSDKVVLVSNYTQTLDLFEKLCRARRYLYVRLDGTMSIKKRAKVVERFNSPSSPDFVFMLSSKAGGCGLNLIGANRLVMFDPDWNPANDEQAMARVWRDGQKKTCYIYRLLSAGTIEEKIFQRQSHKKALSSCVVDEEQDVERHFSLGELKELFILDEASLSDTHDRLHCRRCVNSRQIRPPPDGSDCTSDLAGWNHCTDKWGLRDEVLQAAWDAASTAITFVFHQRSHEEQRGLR
RAD52 anneal inh: inhibitors of human RAD52 DNA annealing | recombinant RAD52 DNA annealing, FRET fluorescence | inhibition, % at 18.7 µM | 0.46% of 360,000 active | AID 651710;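 active = every replicate showing at least 50% inhibition; inconclusive = mean inhibition at least 50% but not in every replicate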
F508del corr: CFTR F508del correction in bronchial cells; CFBE cells, YFP halide quenching; stimulated with forskolin plus potentiator P3; % fluorescence drop versus neutral controls; activity (quench increase), % at 7.58 µM; 0.36% of 350,000 active; AID 720511;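 active = mean added fluorescence quench of at least 8% versus neutral control, with both replicates also reaching 8%; inconclusive = only one of the mean or replicate conditions met; inactive = mean below 8% and not both replicates reaching 8%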;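 also: cells transiently co-express mutant CFTR-F508del with the halide-sensitive YFP; corrector assay measuring rescue of mutant channel to the surface after 24 h compound exposure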
Glyco luc inh: blocks N-linked glycosylation in D54 reporter cells. reporter increase, % at 12.5 µM. D54 ERlucT glycosylation luciferase reporter, 24 h; percent of 100 nM tunicamycin response. AID 588692. 0.23% of 360,000 active;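 active = mean luciferase reporter signal, scaled so untreated is 0 and the glycosylation-blocking control 100, at or above a set limit in every replicate; inconclusive = mean reaches the limit but not every replicate does; inactive = mean below the limit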;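 also: luciferase carries N-glycosylation sites so blocking glycosylation raises the light; 0% = median of neutral control wells and 100% = median of 100 nM tunicamycin wells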
PvdQ acylase: blocks Pseudomonas aeruginosa PvdQ acylase activity | purified PvdQ acylase, fluorescence plate reader | inhibition, % at 10 µM | 0.063% of 340,000 active | AID 488965; in the data active = inhibition above about 30%, passing the limit was not always enough; inconclusive = no clear call, values can overlap the other calls;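 also: 0% = vehicle neutral wells and 100% = reference inhibitor wells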
dFosB act-2: activators of mouse delta FosB homodimer DNA binding; shares compounds with dFosB act-1; purified delta FosB, TAMRA-CDK5 oligo fluorescence polarization; normalised: neutral wells 0, positive control 100; activation, % at 24.9 µM; 2,400 tested, under 10 active; AID 588690;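 active = highest replicate activation at or above 34% and every replicate reaching that threshold; inconclusive = meets only one of the two criteria; inactive = meets neither criterion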;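 also: higher polarization means more probe DNA bound by delta FosB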
* marks the source's active call; other numbers are inactive results; ? = inconclusive; · = not tested or not shown; ! = not active in a repeat.

SMILES	dFosB act-1	RAD54 inh	RAD52 anneal inh	F508del corr	Glyco luc inh	PvdQ acylase	dFosB act-2
O=C(c1ccc(Cl)cc1)c1cnc(Nc2ccccc2Cl)s1	53*	-4	·	·	-10	-14	6
CCCCn1c(N)c(N(CC(C)C)C(=O)c2cccc(S(=O)(=O)N3CCCCCC3)c2)c(=O)[nH]c1=O	39*	2	-11	1	-1	8	-5
COCC(=O)N1[C@H](CO)[C@H](c2ccccc2)C12CN(C(=O)c1cccc(F)c1)C2	·	·	-15	-1	·	·	·
Cc1ccc2c(c1)NC(=O)c1cc([N+](=O)[O-])ccc1O2	31*	·	-12	0	0	-9	2
O=C(Nc1ccc(Cl)cc1)Nc1nc(-c2sccc2Br)cs1	27*	·	·	·	-2	-13	3
CCS(=O)(=O)Nc1ccc2c(c1)C(=O)N(C)[C@@H]1CC[C@@H](CC(=O)OC)O[C@H]1CO2	·	5	7	1	·	·	·
Cc1cc(NC(=O)CSc2nnc(COc3cccc(C)c3C)n2C)no1	21*	-8	·	·	1	1	3
O=C(COC(=O)c1cc(Br)ccc1O)Nc1ccc2c(c1)OCO2	43*	5	-4	0	4	-11	-2
Cn1cc(/C=C(\C#N)C(=O)Nc2cccc([N+](=O)[O-])c2)c2ccccc21	45*	3	-106	1	-5	1	4
O=C(COc1ccc2ccc(=O)oc2c1)NCCc1c[nH]c2ccc(F)cc12	4	3	-14	0	-1	-4	·
CS(=O)(=O)c1cccc(C(=O)OCC(=O)NC(=O)Nc2ccccc2F)c1	22*	-2	-9	-3	1	-12	3
CC(c1ccccc1)n1c(SCC(=O)N2CC(=O)Nc3ccccc32)nc2ccccc2c1=O (stereo unspecified)	-9	·	·	·	-11	-13	·
O=C1COc2ccc(C(=O)COC(=O)/C=C/c3cccc(F)c3)cc2N1	80*	6	-16	1	1	-5	4
Cc1ccc(NC(=O)c2cc(-c3cc(Cl)ccc3O)n[nH]2)cc1C	22*	1	-6	-2	1	-19	4
Nc1nc(-c2ccc3ccccc3c2)cs1	-1	·	-10	-2	-3	-8	·
CCCn1c(=N)c(C(=O)NC2CCCC2)cc2c(=O)n3cccc(C)c3nc21	2	9	·	·	6	-88	·
COc1ccccc1OCC(=O)NNC(=O)C1CCN(c2ncnc3sc(C)c(C)c23)CC1	-5	-1	-3	-1	0	-5	·
Cc1ccc2occ(/C=N/NC(=O)c3ccccc3Br)c(=O)c2c1	3	-9	-17	0	-2	-4	·
C[C@H]1CN([C@@H](C)CO)C(=O)c2ccccc2-c2ccccc2CO[C@H]1CN(C)C(=O)c1ccncc1	·	-2	2	0	·	·	·
O=[N+]([O-])c1ccc2[nH]c3nc4ccccc4nc3c2c1	38*	1	-14	1	-1	5	8
CCc1ccc(OCC(=O)NNC(=O)Cc2c(F)cccc2Cl)cc1	29*	-1	-9	-3	1	-4	-4
COc1ccc2[nH]c3c(=O)n(CCCC(=O)NC4CCC(C)CC4)c(=S)[nH]c3c2c1 (stereo unspecified)	53*	6	-9	-1	1	-6	-6
Cc1cc(Cl)ccc1-c1cc2nc(NCCCN(C)C)n(C)c(=O)c2s1	·	24	42	-4	7	·	·
NC(=O)c1ccc(NC(=O)COC(=O)c2ccc3c(c2)OCO3)cc1	24*	0	-15	0	0	10	-2
O=C(Cn1ncc2c([nH]c3ccccc32)c1=O)Nc1ccc(F)cc1F	64*	2	0	3	2	-7	9
SMILES	dFosB act-1	RAD54 inh	RAD52 anneal inh	F508del corr	Glyco luc inh	PvdQ acylase	dFosB act-2
CC(=O)c1ccc(C(=O)Nc2ccc3c(c2)C(=O)NC3=O)cc1	32*	4	-1	3	1	-11	0
CCNC(=O)C[C@H]1CC[C@H](NC(=O)C2CCC2)[C@@H](CO)O1	·	3	0	-2	·	·	·
CCN(CC)c1ccc(C(=C2C=CC(=[N+](CC)CC)C=C2)c2ccccc2)cc1	-11	·	36	-9	-23	-9	·
COc1ccc(C=CC(=O)c2ccc(OC)c(OC)c2)cc1O	·	5	-10	1	?	·	·
CC1CN(c2nn3c(=O)c4ccccc4nc3c3ccccc23)CC(C)O1 (stereo unspecified)	-97	·	·	·	2	-14	·
NCC(O)COCCC12CC3CC(CC(C3)C1)C2 (stereo unspecified)	-2	4	·	·	-1	-17	·
CNc1ccc(C(=O)OCC(=O)NCc2ccc3c(c2)OCO3)cc1[N+](=O)[O-]	36*	-3	-18	-3	0	1	-1
O=C(Cn1nc(C(=O)O)c2ccccc2c1=O)Nc1nc(-c2ccccc2)cs1	69*	·	-13	-1	5	-19	-2
CCCCCCCC[n+]1cccc(C(=O)N(CC)CC)c1	-1	·	3	2	2	-18	·
Cc1ccc(C)c(NC(=O)CSc2nnc(NC(=O)C3CC3)s2)c1	28*	-9	-6	2	1	-5	5
CC(C)C#Cc1ccc2c(c1)O[C@@H](CN(C)CC1CC1)[C@@H](C)CN([C@@H](C)CO)S2(=O)=O	·	3	19	1	·	·	·
CN(C)CCN(C(=O)c1ccc(S(=O)(=O)N2CCc3ccccc32)cc1)c1nc2ccc(F)cc2s1	62*	-12	-18	-2	-2	5	0
C[C@H](NC(=O)OCc1ccccc1)C(=O)NNC(=O)[C@H](Cc1ccccc1)NC(=O)OC(C)(C)C	27*	-5	1	1	2	-14	2
O=C(CCN1CCCCC1)NCC[C@H]1CC[C@H](NC(=O)Nc2ccc(F)cc2)[C@@H](CO)O1	·	2	-2	0	·	·	·
CCNC(=O)c1c(NC(=O)C2COc3ccccc3O2)sc2c1CCCC2 (stereo unspecified)	27*	·	·	·	3	-2	-2

Compound activity deposited in PubChem BioAssay by Broad Institute.
